{
  "source": "the antibiotic and cytotoxicity screens of Wong et al. (2023)",
  "note": "About 3,300 (8.5%) of roughly 39,000 compounds were called active. This is one part of a sample in which actives are shown more often than they occur.",
  "data": [
    {"test_system": "HepG2", "assay": "cytotoxicity call (relative viability < 0.9)", "details": "10 µM", "values": [
      {"smiles": "C[C@@H]1CN([C@@H](C)CO)C(=O)c2cc(NC(=O)Cn3cnnn3)ccc2O[C@H]1CN(C)Cc1ccc(C(=O)Nc2ccccc2N)cc1", "cytotoxicity call": "inactive"},
      {"smiles": "C[C@H]1CN([C@@H](C)CO)C(=O)c2cccc(NC(=O)C3CC3)c2O[C@@H]1CN(C)S(=O)(=O)c1ccc(F)cc1", "cytotoxicity call": "inactive"},
      {"smiles": "CC(C)NC(=O)Nc1ccc2c(c1)CC(=O)N([C@H](C)CO)C[C@H](C)[C@H](CN(C)S(=O)(=O)c1ccc(F)cc1)O2", "cytotoxicity call": "inactive"},
      {"smiles": "N#Cc1cnc2c(C(N)=O)cnn2c1N", "cytotoxicity call": "inactive"},
      {"smiles": "C[C@@H]1CN([C@@H](C)CO)C(=O)c2cc(NS(=O)(=O)c3cccs3)ccc2O[C@@H](C)CCCCO[C@H]1CN(C)S(=O)(=O)c1ccc(Cl)cc1", "cytotoxicity call": "active"},
      {"smiles": "C[C@@H]1CN([C@@H](C)CO)C(=O)c2cc(NC(=O)Cc3ccccc3)ccc2O[C@@H](C)CCCCO[C@H]1CN(C)Cc1ccncc1", "cytotoxicity call": "inactive"},
      {"smiles": "CNC[C@@H]1Oc2ccc(NC(=O)CCN3CCOCC3)cc2CC(=O)N([C@H](C)CO)C[C@H]1C", "cytotoxicity call": "inactive"},
      {"smiles": "C[C@@H]1CN([C@@H](C)CO)C(=O)c2cc(NS(=O)(=O)c3ccccc3)ccc2O[C@@H](C)CCCCO[C@H]1CN(C)Cc1ccc(C(=O)O)cc1", "cytotoxicity call": "inactive"},
      {"smiles": "Cc1noc(C)c1NC(=O)Nc1cccc2c1O[C@@H](CN(C)Cc1ccc(C(=O)Nc3ccccc3N)cc1)[C@H](C)CN([C@@H](C)CO)C2=O", "cytotoxicity call": "inactive"},
      {"smiles": "COc1cc(C=Cc2ccc(O)cc2)cc(OC)c1", "cytotoxicity call": "active"},
      {"smiles": "C[C@@H]1CN([C@H](C)CO)C(=O)c2cc(NC(=O)C3CC3)ccc2O[C@@H]1CN(C)S(=O)(=O)c1ccc(Cl)cc1", "cytotoxicity call": "inactive"},
      {"smiles": "Cc1ccc(S(=O)(=O)Nc2ccc3c(c2)C(=O)N([C@@H](C)CO)C[C@H](C)[C@H](CN(C)Cc2ccc(Cl)c(Cl)c2)O3)cc1", "cytotoxicity call": "inactive"},
      {"smiles": "NCC[C@H]1CC[C@@H](NC(=O)Cc2ccncc2)[C@@H](CO)O1", "cytotoxicity call": "inactive"},
      {"smiles": "C[C@@H]1CCCCO[C@H](CN(C)CC2CCCCC2)[C@@H](C)CN([C@H](C)CO)C(=O)c2cc(NC(=O)Nc3ccccc3)ccc2O1", "cytotoxicity call": "inactive"},
      {"smiles": "C[C@@H]1CCCCO[C@@H](CN(C)C(=O)Nc2cccc3ccccc23)[C@H](C)CN([C@H](C)CO)C(=O)c2cc(NS(=O)(=O)c3cn(C)cn3)ccc2O1", "cytotoxicity call": "inactive"},
      {"smiles": "Cc1ccc(F)c(S(=O)(=O)N2[C@@H]3CC[C@@H](C3)[C@H]2c2nc3cccc(OCc4ccc(F)cc4)c3[nH]2)c1", "cytotoxicity call": "active"},
      {"smiles": "COc1ccc(NC(=O)Nc2ccc3c(c2)C(=O)N([C@@H](C)CO)C[C@H](C)[C@H](CN(C)CC2CCCCC2)OCCCC[C@@H](C)O3)cc1", "cytotoxicity call": "inactive"},
      {"smiles": "CN(C)C(=O)[C@H]1[C@H](CO)[C@H]2Cn3c(ccc(C4=CCCC4)c3=O)[C@@H]1N2S(=O)(=O)c1cn(C)cn1", "cytotoxicity call": "inactive"},
      {"smiles": "C=CCC[C@H](Cc1ccc(F)cc1)C(=O)OC[C@@H](NC(=O)[C@H](CC=C)CC(=O)N(CCO)Cc1ccccc1)C(C)(C)C", "cytotoxicity call": "inactive"},
      {"smiles": "C[C@@H]1CCCCO[C@@H](CN(C)C(=O)Nc2cccc3ccccc23)[C@H](C)CN([C@H](C)CO)C(=O)c2cc(N(C)C)ccc2O1", "cytotoxicity call": "inactive"},
      {"smiles": "C[C@H](O)C#Cc1ccc2c(c1)O[C@H](CN(C)C(=O)c1ccccc1)[C@H](C)CN([C@@H](C)CO)S2(=O)=O", "cytotoxicity call": "inactive"},
      {"smiles": "COc1cc(/C=C/C(=O)N(C)CCN(C)C(=O)/C=C/c2cc(OC)c(OC)c(OC)c2)cc(OC)c1OC", "cytotoxicity call": "inactive"},
      {"smiles": "C[C@H]1CN([C@@H](C)CO)C(=O)c2cc(NS(=O)(=O)c3ccc(F)cc3)ccc2O[C@H]1CN(C)Cc1ccc(Cl)c(Cl)c1", "cytotoxicity call": "inactive"},
      {"smiles": "C[C@@H]1CN([C@@H](C)CO)C(=O)c2cc(-c3cncnc3)cnc2O[C@@H]1CN(C)C(=O)Nc1ccc2c(c1)OCO2", "cytotoxicity call": "inactive"},
      {"smiles": "CCCCCCCCCCCCCCCC[N+](C)(C)Cc1ccccc1.[Cl-]", "cytotoxicity call": "active"},
      {"smiles": "COc1ccc(S(=O)(=O)Nc2ccc3c(c2)CC(=O)N([C@@H](C)CO)C[C@@H](C)[C@H](CN(C)Cc2ccc(Cl)c(Cl)c2)O3)cc1", "cytotoxicity call": "inactive"},
      {"smiles": "Cc1noc(C)c1NC(=O)N(C)C[C@@H]1Oc2c(NC(=O)C3CC3)cccc2C(=O)N([C@H](C)CO)C[C@H]1C", "cytotoxicity call": "inactive"},
      {"smiles": "COc1ccc(CN2C[C@H](C)[C@@H](OC)CN(C)C(=O)c3cc(NC(=O)c4nc5ccccc5s4)ccc3OC[C@@H]2C)cc1", "cytotoxicity call": "inactive"},
      {"smiles": "C[C@H](CO)N1C[C@H](C)[C@H](CN(C)Cc2ccc(-c3ccccc3)cc2)Oc2ccc(NC(=O)Nc3ccc4c(c3)OCO4)cc2C1=O", "cytotoxicity call": "inactive"},
      {"smiles": "C[C@@H]1CN([C@@H](C)CO)C(=O)Cc2cc(NC(=O)Nc3ccccc3)ccc2O[C@@H]1CN(C)Cc1ccc(C(=O)Nc2ccccc2N)cc1", "cytotoxicity call": "inactive"},
      {"smiles": "C[C@@H]1CN([C@@H](C)CO)C(=O)c2cc(NC(=O)Cc3ccccc3)ccc2O[C@@H]1CN(C)Cc1ccc(C(=O)Nc2ccccc2N)cc1", "cytotoxicity call": "inactive"},
      {"smiles": "Cc1noc(C)c1S(=O)(=O)N(C)C[C@@H]1Oc2ccc(NS(=O)(=O)c3ccccc3)cc2C(=O)N([C@@H](C)CO)C[C@@H]1C", "cytotoxicity call": "inactive"},
      {"smiles": "COc1ccc(NC(=O)N2C[C@H](O)COC[C@H]3O[C@@H](CC(=O)NC4Cc5ccccc5C4)CC[C@@H]32)cc1", "cytotoxicity call": "inactive"},
      {"smiles": "C[C@@H]1CN([C@H](C)CO)C(=O)Cc2cc(NC(=O)Nc3cccc4ccccc34)ccc2O[C@@H]1CN(C)S(=O)(=O)c1ccc(Cl)cc1", "cytotoxicity call": "inactive"},
      {"smiles": "C[C@H]1CN([C@@H](C)CO)C(=O)c2cc(-c3ccc(C#N)cc3)cnc2O[C@@H]1CN(C)C(=O)Nc1ccc(C(F)(F)F)cc1", "cytotoxicity call": "inactive"},
      {"smiles": "CC1(C)C=Cc2c(c3c(c4c(=O)c(-c5ccc(O)cc5)coc24)OC(C)(C)CC3)O1", "cytotoxicity call": "inactive"}
    ]}
  ]
}
